Composite z-score and z-score data for 10 compounds are collected here from PubChem BioAssay.

Active and inactive are the calls of the source. Unless noted, the rule behind the calls is not given here.

Experiment [1] has as its system Wnt5a (protein binding on small-molecule microarray). The experiment can be described thus: Wnt5a binders on small-molecule microarray, primary screen, biophysical, 635/667 nm fluorescence (AID 1142).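 Note: fluorescence read at 667 nm with signal to noise per printed feature.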 The settings on record: 635 nm fluorescence, higher = more signal.
Experiment [2] can be described thus: cell viability in Huh7 cells, primary screen, cytotoxicity control for HCV replication inhibitor project, CellTiter-Glo luminescence, basal, 48 h (AID 1143).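 Note: Huh7 hepatoma cells carrying a hepatitis C replication reporter with no stimulus; test concentration not given here.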 As to conditions: Huh7 HCV replicon, higher = more signal, called active from +8 up or from −8 down.
A short description of experiment [3]: P. aeruginosa biofilm formation inhibitors, primary screen, PAO1 strain, BacTiter-Glo luminescence, LB-PBS (AID 1144). The settings on record: 12 h, higher = more signal.
The nature of experiment [4]: CREB reporter modulators without forskolin, primary screen, cell-based, PC12, CRE-LacZ reporter, unstimulated (AID 1145). The settings on record: no forskolin, luminescence, 4.5 h, higher = more signal, called active from +8 up or from −8 down.
A short description of experiment [5]: CREB reporter modulators under forskolin, primary screen, cell-based, PC12, CRE-LacZ reporter, forskolin-stimulated (AID 1146).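 Note: PC12 cells with 6xCRE LacZ reporter stimulated by forskolin 10 µM; beta-galactosidase reporter signal reflecting CREB driven transcription.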 As to conditions: luminescence, 4.5 h, higher = more signal, called active from +8 up or from −8 down.
In experiment [6] the target is Streptavidin (Streptomyces avidinii) (UniProt P22629). The experiment can be described thus: streptavidin binders on small-molecule microarray, primary screen, artefact control for SMM compound annotation, biophysical, 635/667 nm fluorescence (AID 1147).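 Note: signal reflects streptavidin binding to arrayed compounds as a control protein.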 The settings on record: streptavidin binding, higher = more signal.
Chain of Streptavidin (Streptomyces avidinii) (P22629 whole entry, looked up): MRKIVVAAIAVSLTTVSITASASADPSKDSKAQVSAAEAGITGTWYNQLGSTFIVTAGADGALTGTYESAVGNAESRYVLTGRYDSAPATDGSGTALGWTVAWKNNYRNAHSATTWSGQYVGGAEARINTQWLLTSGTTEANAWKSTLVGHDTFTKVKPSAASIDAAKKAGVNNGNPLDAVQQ
Experiment [7] can be described thus: small-molecule binders of probe aInhba, primary screen, biochemical, small-molecule microarray, 635/667 nm fluorescence (AID 1148).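 Note: score merges 667nm spot fluorescence with signal-to-noise for antibody binding to printed compounds.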 The settings on record: higher = more signal.
Experiment [8] has as its target Torsin-1A (Homo sapiens) (UniProt O14656). The experiment in a line: torsin A binders from cell lysate, primary screen, small-molecule microarray, wild-type, 635/667 nm (AID 1149). As to conditions: COS7 hTOR1A-WT lysate, 635 nm fluorescence, higher = more signal.
Experiment [9] shares this target. The experiment in a line: small-molecule binders of mutant TOR1A in lysate, primary screen, cell lysate, small-molecule microarray, COS7 lysate, 635/667 nm fluorescence (AID 1150).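 Note: score pools 667 nm emission and signal to noise measuring lysate protein binding.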 As to conditions: COS7 hTOR1A mutant lysate, 635 nm fluorescence, higher = more signal.
Experiment [10] concerns Sonic hedgehog protein (Shh). The experiment can be described thus: small-molecule binders of Shh protein, primary screen, biochemical, small-molecule microarray, 635/667 nm fluorescence (AID 1151).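 Note: Shh protein binding to compounds spotted on small-molecule microarray slides; score combines spot fluorescence intensity with signal-to-noise across triplicate slides.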 The settings on record: small-molecule microarray binding, 635 nm fluorescence; higher = more signal.

Chain of Torsin-1A (Homo sapiens) (O14656 whole entry, looked up): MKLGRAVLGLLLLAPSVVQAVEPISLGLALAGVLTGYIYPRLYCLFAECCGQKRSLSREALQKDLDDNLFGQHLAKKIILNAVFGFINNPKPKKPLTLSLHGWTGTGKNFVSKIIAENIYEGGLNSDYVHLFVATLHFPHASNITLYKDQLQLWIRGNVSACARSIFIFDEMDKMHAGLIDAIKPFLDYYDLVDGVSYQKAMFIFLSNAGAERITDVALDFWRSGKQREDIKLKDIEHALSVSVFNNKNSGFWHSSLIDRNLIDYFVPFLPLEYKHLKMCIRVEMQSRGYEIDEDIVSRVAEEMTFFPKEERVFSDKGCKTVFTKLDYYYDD

Regarding `COCCCNC(=O)[C@@]1(c2ccc([N+](=O)[O-])cc2)CC(=O)N(C2CCCCC2)[C@@H]1c1ccc(CO)cc1`, the composite z-score in experiment [1] was -0.155; in experiment [6], -0.826; in experiment [7] it was -0.417; in the experiment with Torsin-1A (Homo sapiens) [8], 0.661; with Torsin-1A (Homo sapiens) [9], -0.699; in experiment [10], -0.256. The z-score was -1.72 (inactive) in experiment [2], 0.0997 (inactive) in experiment [3], -0.269 (inactive) in experiment [4] and 0.207 (inactive) in experiment [5].
As to `C#CCNC(/C=C/c1ccccc1)CO` (stereo not given), the composite z-score in experiment [1] was -0.0285; in [6], -0.114; in experiment [7] it was -0.0846; in the experiment with Torsin-1A (Homo sapiens) [8], 0.304; with Torsin-1A (Homo sapiens) [9], 0.443; in [10], 0.448. Besides, the z-score in [2] was 0.171 (inactive); in experiment [3], -0.558 (inactive); in experiment [4], -0.237 (inactive); in experiment [5], 1.39 (inactive).
On to `COc1cc2c(cc1OC)CN(C(=O)[C@H]1[C@@H]3C(=O)O[C@@H](c4ccccc4)[C@@H](c4ccccc4)N3[C@@H](c3ccccc3OCCO)[C@]13C(=O)Nc1ccc(C#CC4(O)CCCCCC4)cc13)CC2`, for which the composite z-score was 1.01 in experiment [1]; 0.899 in [6]; 0.0119 in experiment [7]; 0.808 with Torsin-1A (Homo sapiens) [8]; 1.12 in the experiment with Torsin-1A (Homo sapiens) [9]; 1.33 in experiment [10]. Besides, the z-score is -3.68 (inactive) in [2], -1.5 (inactive) in experiment [3], -0.231 (inactive) in [4] and 1.57 (inactive) in experiment [5].
Consider `O=C1OCCC/C=C\[C@H]2OC34C=CCN(CCN5CCOCC5)C(=O)[C@H]3N(CCCCCO)C(=O)[C@@H]4C12` (stereo not given in full), for which the composite z-score is -0.498 in experiment [1]; -0.293 in experiment [6]; 0.202 in experiment [7]; -1.01 in the experiment with Torsin-1A (Homo sapiens) [8]; -0.649 with Torsin-1A (Homo sapiens) [9]; 0.392 in [10]. Further, the z-score in [2] is 0.305 (inactive); in experiment [3], 1.67 (inactive); in experiment [4], 0.597 (inactive); in experiment [5] it was 0.515 (inactive).
As for `C=C(CCCC)/C(=C/C[C@@H](OC(=O)c1ccncc1)c1cccc(OCCO)c1)c1cc(C(=O)OC)ccc1OC`, the composite z-score stood at 0.153 in [1]; 0.788 in experiment [6]; 0.0852 in [7]; 1.13 with Torsin-1A (Homo sapiens) [8]; 0.76 with Torsin-1A (Homo sapiens) [9]; 1.47 in experiment [10]. In addition, the z-score in [2] was -1.36 (inactive); in [3], -1.04 (inactive); in [4], 13.4 (active); in experiment [5] it was -1.47 (inactive).
In the case of `CCC#CCN(Cc1ccccc1Br)[C@H](/C=C/c1ccccc1)[C@@H](O)Cc1ccccc1`, the composite z-score in experiment [1] was -0.659; in experiment [6], -0.312; in [7], -0.179; with Torsin-1A (Homo sapiens) [8], -0.586; in the experiment with Torsin-1A (Homo sapiens) [9], -0.542; in experiment [10] it was -1.18. The z-score was -1.45 (inactive) in experiment [2], 0.282 (inactive) in experiment [3], 2.94 (inactive) in experiment [4] and 0.272 (inactive) in experiment [5].
Turning to `COCCOC(=O)N1C(=O)[C@@]2(c3cc(C#CCCO)ccc31)[C@H](c1ccc(OCCO)cc1)N1[C@H](c3ccccc3)[C@H](c3ccccc3)OC(=O)[C@H]1[C@@H]2C(=O)NC[C@H](O)c1ccccc1`, the composite z-score in experiment [1] turned out to be 0.619; in [6] it was 0.427; in [7] it was 0.0183; with Torsin-1A (Homo sapiens) [8], 0.703; with Torsin-1A (Homo sapiens) [9] it was 1.16; in [10], 1.7. The z-score in [2] was -2.79 (inactive); in [3] it was -0.668 (inactive); in experiment [4], -1.42 (inactive); in experiment [5], -0.137 (inactive).
Take `Cc1ccc(S(=O)(=O)N2[C@@H](c3ccccc3)C(C(=O)O)=CC[C@H]2c2ccccc2)cc1`: the composite z-score in experiment [1] was 0.105; in [6], 0.263; in experiment [7], 0.0631; with Torsin-1A (Homo sapiens) [8] it was 0.195; with Torsin-1A (Homo sapiens) [9], -0.0024; in [10], -0.497. The z-score in experiment [2] was -0.498 (inactive); in experiment [3], 0.0815 (inactive); in [4], 0.0707 (inactive); in experiment [5] it was -0.303 (inactive).
`CC(C)=C1C(=O)C(c2ccccc2)=C2CN3C(=O)N(CCc4ccccc4)C(=O)[C@]3(Cc3ccccc3)[C@H]21`: the composite z-score in [1] was -0.355; in experiment [6], 0.0686; in [7], 0.128; with Torsin-1A (Homo sapiens) [8] it was -2.07; in the experiment with Torsin-1A (Homo sapiens) [9] it was -1.13; in experiment [10], -1.32. Moreover, the z-score in [2] is -0.462 (inactive); in [3], 0.105 (inactive); in experiment [4], 0.783 (inactive); in experiment [5], 0.379 (inactive).
Turning to `CCC1=C2CN(Cc3ccccc3Br)[C@@H]([C@@H](O)Cc3ccccc3)C2C=CCC1` (stereo not given in full), the composite z-score in experiment [1] was 0.0361; in experiment [6], 0.721; in [7], -0.105; with Torsin-1A (Homo sapiens) [8], 0.476; with Torsin-1A (Homo sapiens) [9] it was 0.212; in experiment [10] it was 0.675. Besides, the z-score in experiment [2] was -5.22 (inactive); in experiment [3], -0.709 (inactive); in experiment [4], 2.12 (inactive); in experiment [5], 4.84 (inactive).
